Each structure is given as a SMILES string. Inconclusive results are not listed. The source made the active and inactive calls. Rule for the calls: active = hit-call score of the fitted dose curve at least 0.9, where 1 is the maximum; inconclusive = response in the unintended direction; inactive = score below 0.9.

Chain of Glyceraldehyde-3-phosphate dehydrogenase (Homo sapiens) (P04406 whole entry, looked up): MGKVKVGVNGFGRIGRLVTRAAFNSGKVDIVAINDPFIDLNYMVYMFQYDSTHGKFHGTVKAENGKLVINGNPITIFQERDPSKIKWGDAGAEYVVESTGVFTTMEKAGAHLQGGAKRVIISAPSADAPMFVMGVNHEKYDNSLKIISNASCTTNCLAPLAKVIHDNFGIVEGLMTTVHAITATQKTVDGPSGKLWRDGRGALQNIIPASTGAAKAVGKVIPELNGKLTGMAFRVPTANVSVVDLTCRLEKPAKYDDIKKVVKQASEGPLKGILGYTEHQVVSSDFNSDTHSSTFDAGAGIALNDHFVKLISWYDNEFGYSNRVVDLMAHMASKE

Read-out in this assay: Glyceraldehyde-3-phosphate dehydrogenase (Homo sapiens) (UniProt P04406)
As to the kind of experiment: CLD_GAPDH_48hr: CellzDirect (CLD) Gene Expression Assay for Baseline Control (Glyceraldehyde 3-phosphate dehydrogenase) at 48 hours (AID 2283706).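 Note: active means higher GAPDH mRNA than DMSO vehicle.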 As to the method:
CLD_48hr is a cell-based, multiplexed-readout assay that uses hepatocyte, a human liver primary cell, with measurements taken at 48 hours after chemical dosing in a 96-well plate.CLD_GAPDH_48hr is one of 16 assay component(s) measured or calculated from the CLD_48hr assay. It is designed to make measurements of mRNA induction, a form of inducible reporter, as detected with chemiluminescence signals by Quantitative Nuclease Protection Assay (qNPA) technology.Data from the assay component CLD_GAPDH_48hr was analyzed at the endpoint, CLD_GAPDH_48hr, in the positive analysis fitting direction relative to DMSO as the negative control and baseline of activity. Using a type of inducible reporter, gain-of-signal activity can be used to understand changes in the reporter gene as they relate to the gene GAPDH. Furthermore, this assay endpoint can be referred to as a secondary readout, because this assay has produced multiple assay endpoints where this one serves a background control function. To generalize the intended target to other relatable targets, this assay endpoint is annotated to the background measurement intended target family, where subfamily is baseline control.
Human hepatocyte cultures were treated daily for two consecutive days with fresh dosing solutions containing appropriate concentrations of the 320 ToxCast chemicals (chemical identities were blinded to CellzDirect and other ToxCast collaborators), vehicle control (0.2% DMSO), and positive control inducers as summarized in Table 1. Due to the large number of treatment groups and chemicals examined, the ToxCast chemicals were divided into two groups (spanning two independent cultures of hepatocytes from separate donor preparations (Hu778: ToxCast plates 1 and 2; Hu776: ToxCast plates 3 and 4). Each preparation of human hepatocyte cultures was treated with respective vehicle control, medium only control, set of six positive controls/reference chemicals for the five hepatic receptor pathways, and a subset of eight of the ToxCast chemicals (indoxacarb, pyrithiobac-sodium, norflurazon, cyhalofop-butyl, methomyl, thiram, acetochlor, and propiconazole). These replicate data, coupled with internal replicates designed within the blinded ToxCast chemical library, provided additional data to evaluate interindividual differences between hepatocyte preparations and their potential impact on chemical profiles.Cell morphology and integrity were evaluated using phase-contrast microscopy as an indicator of hepatocyte cell health (Tyson & Green, 1987). Cultures for each treatment group (i.e., media, vehicle [0.2% DMSO], positive control inducers [multiple concentrations], and the ToxCast chemicals [multiple concentrations]) were observed and cell morphology was assessed relative to vehicle control cultures at each harvest time point (0, 6, 24, or 48 h). […] Images were evaluated at the conclusion of the study to assess changes in cell integrity and account for the effects of chemical exposure on uncharacteristic changes in concentration-dependent gene expression profiles. The results from these determinations of apparent cytotoxicity were annotated (yes/no) alongside the corresponding qNPA data for reference.At the conclusion of each treatment period, hepatocyte cultures (96-well) were washed with 1 volume of HBSS, lysed by addition of 25 ul ArrayPlate lysis buffer (HTG, Tucson, AZ), and 70 ul/well of Denaturation Oil, denatured by incubation at 95C for 10 min, and frozen at approximately -70C until analysis by nuclease protection assay (qNPA) (Roberts et al., 2007). For qNPA analysis, cell lysates were thawed at 50C for approximately 30 min, qNPA probes were added, and samples were incubated at 95C for 10 min to begin the detection process by denaturing the target RNA, dissociating the duplexes and secondary structure hybridization. At the conclusion of the hybridization period, S1 nuclease reagent was added to each sample to digest all nonprotected nucleotides at 50C for 60-90 min. […]
Take `CC(Oc1ccc(Cl)cc1Cl)C(=O)O` (configuration not stated): the outcome was inactive. Turning to `COP(=S)(OC)Oc1nc(Cl)c(Cl)cc1Cl`, the call was inactive.

For `C=CC1(C)OC(=O)N(c2cc(Cl)cc(Cl)c2)C1=O` (configuration not stated), the compound was classed as inactive. On to `Cc1ccc(-c2c(Cl)nc(C#N)n2S(=O)(=O)N(C)C)cc1`, for which the compound was classed as inactive. Next, `CNC(=S)S`: “inactive”; `CC(C)(C)c1ccc(CSc2cnn(C(C)(C)C)c(=O)c2Cl)cc1`: “inactive”; `COC(=O)C(C)Oc1ccc(Oc2ccc(Cl)cc2Cl)cc1` (configuration not stated): “inactive”. As to `CNC(=O)ON=CC(C)(C)SC`, the outcome was inactive. In the case of `CC1COC(Cn2cncn2)(c2ccc(Oc3ccc(Cl)cc3)cc2Cl)O1` (configuration not stated), the call was inactive. Next, `CN(C)C(=S)SSC(=S)N(C)C`: “inactive”; `N#Cc1nn(-c2c(Cl)cc(C(F)(F)F)cc2Cl)c(N)c1S(=O)C(F)(F)F` (configuration not stated): “inactive”; `O=C(O)COc1nc(Cl)c(Cl)cc1Cl`: “inactive”.

In the case of `CCNc1nc(Cl)nc(NCC)n1`, the result was inactive. Take `CCON=C(CC)C1=C(O)CC(c2c(C)cc(C)cc2C)CC1=O` (configuration not stated): the outcome was inactive. To `CCCCNC(=O)OCC#CI` belongs “inactive”; to `CCNc1nc(Cl)nc(NC(C)C)n1`, “inactive”; to `CCOC(=O)CC(SP(=S)(OC)OC)C(=O)OCC` (configuration not stated), “inactive”. Consider `COc1nc(C)nc(NC(=O)NS(=O)(=O)c2ccccc2Cl)n1`, for which the call was inactive. Next, `N#Cc1cc(Br)c(O)c(Br)c1`: “inactive”. Next, `CCCCC(CC)COC(=O)c1ccccc1C(=O)OCC(CC)CCCC` (configuration not stated): “inactive”; `CCCCNC(=O)n1c(NC(=O)OC)nc2ccccc21`: “inactive”. To `CCCCOC(=O)c1ccccc1C(=O)OCCCC` belongs “inactive”.

The values above are taken from PubChem BioAssay (EPA / NIEHS).
